According to the supplement of paper PMC10849652:
The full data set covers some 7,900 targets. This sample favours those with a hit. About 0.6% of all pairs of compound and target were hits. Values without a mark were called inactive.

Legend:
Experiment in all cases: log2 fold change, soluble protein after heating vs DMSO (PISA); higher = thermal stabilisation; K562 cells, 10 uM, 30 min; active = over 0.2 and 3.5 SD of the protein, either way, in both replicates (recomputed)
[1] = compound: CS(=O)(=O)c1ccc(-c2cnc(N)c(C(=O)Nc3ccccc3)n2)cc1
Method in brief: (§1)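 Thermal stability values are relative to control samples and come from duplicates. They are expressed as log2 fold changes. For measurement, K562 cells (2×10^6 cells/mL) received 10 μM compound for 30 min, and aliquots were heated for 3 min over 48°C-58°C, pooled, and extracted at 4°C in PBS with 0.5% NP-40. Soluble protein, the supernatant after 21,000xg for 90 min, was quantified by TMTpro 16plex LC-MS/MS with equalised channel sums.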

[2] = compound: C[C@@H](Oc1cc(-c2cnn(C3CCNCC3)c2)cnc1N)c1c(Cl)ccc(F)c1Cl [crizotinib]
Method in brief: as §1

[3] = compound: C[C@@H]1COCCN1C2=NC(=NC(=C2)C3(CC3)S(=O)(=O)C)C4=C5C=CNC5=CC=C4
Method in brief: as §1

[4] = compound: C[C@H](C1=CC=C(C=C1)C(=O)NC2=C3C=CNC3=NC=C2)N
Method in brief: as §1

[5] = compound: C[C@H](Nc1ncnc2nc[nH]c12)c1cc2cccc(Cl)c2c(=O)n1-c1ccccc1 [duvelisib]
Method in brief: as §1

[6] = compound: Cc1cc(Nc2cc(CN3CCOCC3)c3nc(C)c(Cc4ccc(Cl)cc4F)n3n2)n[nH]1 [gandotinib]
Method in brief: as §1

[7] = compound: Cc1cc(Nc2cc(N3CCN(C)CC3)nc(Sc3ccc(NC(=O)C4CC4)cc3)n2)n[nH]1 [tozasertib]
Method in brief: as §1

[8] = compound: Cc1cc(SCc2sc(-c3ccc(C(F)(F)F)cc3)nc2C)ccc1OCC(=O)O
Method in brief: as §1

[9] = compound: Cc1ccc(-n2nc(C(C)(C)C)cc2NC(=O)Nc2ccc(OCCN3CCOCC3)c3ccccc23)cc1 [doramapimod]
Method in brief: as §1

[10] = compound: Cc1ccc(C(=O)N(CCCN)[C@@H](c2nc3cc(Cl)ccc3c(=O)n2Cc2ccccc2)C(C)C)cc1 [ispinesib]
Method in brief: as §1

[11] = compound: Cc1ccc(NC(=O)c2ccc(CN3CC[C@H](N(C)C)C3)c(C(F)(F)F)c2)cc1Nc1nccc(-c2cncnc2)n1 [bafetinib]
Method in brief: as §1

[12] = compound: Cc1cccc(CC(=O)N2CCc3c2ccc(-c2cn(C)c4ncnc(N)c24)c3F)n1
Method in brief: as §1

[13] = compound: Cc1cn(-c2cc(NC(=O)c3ccc(C)c(Nc4nccc(-c5cccnc5)n4)c3)cc(C(F)(F)F)c2)cn1 [nilotinib]
Method in brief: as §1

[14] = compound: Cc1nc(Nc2n[nH]c3c2CN(C(=O)N[C@H](CN(C)C)c2ccccc2)C3(C)C)c2sccc2n1
Method in brief: as §1

[15] = compound: Cc1nc(Nc2ncc(C(=O)Nc3c(C)cccc3Cl)s2)cc(N2CCN(CCO)CC2)n1 [dasatinib]
Method in brief: as §1

[16] = compound: Cc1ncc(-c2ccnc(Nc3ccc(S(C)(=O)=O)cc3)n2)n1C(C)C
Method in brief: as §1

[17] = compound: Cn1cc(-c2ccc3c(c2)CCN3C(=O)Cc2cccc(C(F)(F)F)c2)c2c(N)ncnc21
Method in brief: as §1

[18] = compound: Cn1cc(-c2ccc3nnc(C(F)(F)c4ccc5ncccc5c4)n3n2)cn1
Method in brief: as §1

[19] = compound: Cn1cncc1[C@@](N)(c1ccc(Cl)cc1)c1ccc2c(c1)c(-c1cccc(Cl)c1)cc(=O)n2C [tipifarnib]
Method in brief: as §1

[20] = compound: FC(F)(F)c1ccc(/C=C/c2nc(COc3ccc(CCCCn4ccnn4)cc3)co2)cc1 [mubritinib]
Method in brief: as §1

Chain of UniProt Q5VT25 (Q5VT25 whole entry, looked up): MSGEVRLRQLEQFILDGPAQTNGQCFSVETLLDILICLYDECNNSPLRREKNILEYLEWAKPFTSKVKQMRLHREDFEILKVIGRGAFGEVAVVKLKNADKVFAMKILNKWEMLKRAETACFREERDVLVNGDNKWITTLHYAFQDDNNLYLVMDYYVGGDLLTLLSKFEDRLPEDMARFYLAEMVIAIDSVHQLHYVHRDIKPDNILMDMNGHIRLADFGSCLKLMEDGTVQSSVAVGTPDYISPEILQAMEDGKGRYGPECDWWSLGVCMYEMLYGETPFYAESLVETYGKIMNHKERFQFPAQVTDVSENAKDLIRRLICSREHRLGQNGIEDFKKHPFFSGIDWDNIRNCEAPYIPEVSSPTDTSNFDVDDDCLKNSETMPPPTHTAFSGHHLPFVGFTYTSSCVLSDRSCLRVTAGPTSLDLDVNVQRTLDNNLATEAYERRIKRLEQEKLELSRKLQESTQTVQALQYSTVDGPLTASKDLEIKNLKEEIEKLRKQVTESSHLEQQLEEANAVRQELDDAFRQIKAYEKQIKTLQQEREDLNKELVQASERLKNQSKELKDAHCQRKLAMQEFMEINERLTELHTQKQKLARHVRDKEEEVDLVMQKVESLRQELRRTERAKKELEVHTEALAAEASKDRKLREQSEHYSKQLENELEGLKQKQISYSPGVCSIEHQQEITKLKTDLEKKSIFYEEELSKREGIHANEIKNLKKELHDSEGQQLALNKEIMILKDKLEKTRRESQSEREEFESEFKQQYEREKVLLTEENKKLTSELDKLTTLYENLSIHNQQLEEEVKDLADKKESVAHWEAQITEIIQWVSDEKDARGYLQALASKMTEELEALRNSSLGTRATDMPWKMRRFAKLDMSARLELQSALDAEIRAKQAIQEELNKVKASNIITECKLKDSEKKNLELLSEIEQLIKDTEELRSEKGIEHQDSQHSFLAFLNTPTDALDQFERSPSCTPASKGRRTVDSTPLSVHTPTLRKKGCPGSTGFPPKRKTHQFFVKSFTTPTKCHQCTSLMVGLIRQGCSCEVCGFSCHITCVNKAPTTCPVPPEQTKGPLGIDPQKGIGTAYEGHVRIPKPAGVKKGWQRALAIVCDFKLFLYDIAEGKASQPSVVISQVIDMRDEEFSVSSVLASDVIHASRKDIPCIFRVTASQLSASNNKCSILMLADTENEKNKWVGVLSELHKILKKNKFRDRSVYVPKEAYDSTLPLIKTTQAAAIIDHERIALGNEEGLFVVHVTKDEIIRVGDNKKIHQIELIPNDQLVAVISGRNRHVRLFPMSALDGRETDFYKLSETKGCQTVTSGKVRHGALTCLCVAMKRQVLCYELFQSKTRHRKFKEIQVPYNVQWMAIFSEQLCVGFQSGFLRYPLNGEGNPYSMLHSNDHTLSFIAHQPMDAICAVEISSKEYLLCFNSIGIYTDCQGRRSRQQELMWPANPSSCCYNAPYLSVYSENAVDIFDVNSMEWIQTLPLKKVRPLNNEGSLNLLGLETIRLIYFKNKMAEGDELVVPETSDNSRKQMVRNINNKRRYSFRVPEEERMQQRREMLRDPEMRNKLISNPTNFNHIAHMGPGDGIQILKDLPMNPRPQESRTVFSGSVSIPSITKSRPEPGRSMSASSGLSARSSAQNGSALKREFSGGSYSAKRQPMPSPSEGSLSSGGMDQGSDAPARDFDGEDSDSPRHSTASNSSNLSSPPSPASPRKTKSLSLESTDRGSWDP
Chain of UniProt O75208 (O75208 whole entry, looked up): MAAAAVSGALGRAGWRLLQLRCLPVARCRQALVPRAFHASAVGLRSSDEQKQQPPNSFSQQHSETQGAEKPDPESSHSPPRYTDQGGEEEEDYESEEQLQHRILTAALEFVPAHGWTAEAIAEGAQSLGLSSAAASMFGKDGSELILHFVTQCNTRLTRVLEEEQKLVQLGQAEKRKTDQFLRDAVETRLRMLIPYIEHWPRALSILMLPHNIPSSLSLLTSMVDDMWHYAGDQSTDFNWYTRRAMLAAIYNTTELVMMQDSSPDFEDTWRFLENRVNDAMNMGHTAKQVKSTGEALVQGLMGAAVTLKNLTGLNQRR
Chain of UniProt P51636 (P51636 whole entry, looked up): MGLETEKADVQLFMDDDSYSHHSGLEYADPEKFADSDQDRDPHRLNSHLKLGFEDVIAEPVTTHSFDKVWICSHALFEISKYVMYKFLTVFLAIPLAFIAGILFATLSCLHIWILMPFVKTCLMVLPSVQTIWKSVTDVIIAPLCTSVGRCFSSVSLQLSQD
Chain of UniProt Q9P031 (Q9P031 whole entry, looked up): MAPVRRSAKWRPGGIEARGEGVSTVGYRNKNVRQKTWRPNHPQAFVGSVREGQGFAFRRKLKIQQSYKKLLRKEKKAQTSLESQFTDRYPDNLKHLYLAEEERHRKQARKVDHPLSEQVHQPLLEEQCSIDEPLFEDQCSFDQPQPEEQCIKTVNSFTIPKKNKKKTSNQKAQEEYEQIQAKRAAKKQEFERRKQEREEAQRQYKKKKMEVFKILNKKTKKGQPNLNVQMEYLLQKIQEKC
Chain of UniProt O75976 (O75976 whole entry, looked up): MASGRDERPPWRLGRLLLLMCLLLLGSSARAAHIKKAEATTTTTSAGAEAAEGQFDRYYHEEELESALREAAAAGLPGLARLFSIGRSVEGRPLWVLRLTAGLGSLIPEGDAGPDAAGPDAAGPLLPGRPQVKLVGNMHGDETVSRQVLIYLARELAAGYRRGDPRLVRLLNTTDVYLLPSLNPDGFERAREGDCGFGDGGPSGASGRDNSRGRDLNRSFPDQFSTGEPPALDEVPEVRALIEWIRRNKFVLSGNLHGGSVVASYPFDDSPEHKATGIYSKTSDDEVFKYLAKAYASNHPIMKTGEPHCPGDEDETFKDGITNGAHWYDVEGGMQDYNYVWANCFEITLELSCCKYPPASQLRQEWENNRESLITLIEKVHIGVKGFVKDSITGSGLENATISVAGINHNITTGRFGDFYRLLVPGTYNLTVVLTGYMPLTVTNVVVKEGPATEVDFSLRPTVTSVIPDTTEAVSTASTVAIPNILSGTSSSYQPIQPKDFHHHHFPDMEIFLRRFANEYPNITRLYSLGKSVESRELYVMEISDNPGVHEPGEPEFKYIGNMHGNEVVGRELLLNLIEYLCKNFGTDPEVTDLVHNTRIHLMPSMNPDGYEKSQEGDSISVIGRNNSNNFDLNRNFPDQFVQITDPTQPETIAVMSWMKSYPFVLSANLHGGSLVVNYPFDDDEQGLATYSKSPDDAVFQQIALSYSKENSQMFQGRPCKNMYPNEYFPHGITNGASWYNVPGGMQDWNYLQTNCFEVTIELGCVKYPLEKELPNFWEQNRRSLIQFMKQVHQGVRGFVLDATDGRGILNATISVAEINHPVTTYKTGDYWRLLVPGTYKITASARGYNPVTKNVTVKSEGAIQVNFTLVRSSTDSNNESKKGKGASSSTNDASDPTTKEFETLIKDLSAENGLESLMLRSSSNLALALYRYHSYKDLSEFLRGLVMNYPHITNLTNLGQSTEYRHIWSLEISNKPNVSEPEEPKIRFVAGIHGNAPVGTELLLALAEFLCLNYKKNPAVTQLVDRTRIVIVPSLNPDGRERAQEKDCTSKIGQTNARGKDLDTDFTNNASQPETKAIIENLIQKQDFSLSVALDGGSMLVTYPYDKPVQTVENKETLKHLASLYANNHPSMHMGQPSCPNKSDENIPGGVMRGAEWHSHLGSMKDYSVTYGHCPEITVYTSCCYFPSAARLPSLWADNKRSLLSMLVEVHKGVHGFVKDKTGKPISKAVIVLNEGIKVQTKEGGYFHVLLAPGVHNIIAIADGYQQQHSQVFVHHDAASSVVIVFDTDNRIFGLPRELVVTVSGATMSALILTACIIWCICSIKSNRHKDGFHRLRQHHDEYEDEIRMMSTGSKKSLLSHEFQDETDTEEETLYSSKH
Chain of UniProt Q9UIV1 (Q9UIV1 whole entry, looked up): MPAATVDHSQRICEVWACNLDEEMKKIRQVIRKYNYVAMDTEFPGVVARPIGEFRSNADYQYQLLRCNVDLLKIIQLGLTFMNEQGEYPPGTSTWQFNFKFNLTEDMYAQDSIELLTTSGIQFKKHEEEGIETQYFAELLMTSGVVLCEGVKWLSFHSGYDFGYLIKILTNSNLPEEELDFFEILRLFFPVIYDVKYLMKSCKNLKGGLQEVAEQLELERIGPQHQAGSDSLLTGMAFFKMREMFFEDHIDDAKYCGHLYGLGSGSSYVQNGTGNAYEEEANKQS
Chain of UniProt P46109 (P46109 whole entry, looked up): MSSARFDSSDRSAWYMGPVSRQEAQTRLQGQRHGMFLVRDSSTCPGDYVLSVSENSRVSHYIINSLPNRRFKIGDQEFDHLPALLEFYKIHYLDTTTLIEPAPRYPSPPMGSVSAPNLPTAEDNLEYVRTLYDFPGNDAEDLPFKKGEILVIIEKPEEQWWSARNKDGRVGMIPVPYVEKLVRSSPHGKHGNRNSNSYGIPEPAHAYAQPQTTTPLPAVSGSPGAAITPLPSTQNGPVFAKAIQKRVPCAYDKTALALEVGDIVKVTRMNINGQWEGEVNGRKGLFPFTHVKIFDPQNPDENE

In the case of CNOT7 (UniProt Q9UIV1), the log2 fold change [1] is reported as -0.052, the log2 fold change [2] is reported as -0.097 and the log2 fold change [3] is reported as 0.043. It also gave a log2 fold change [4] of 0.219, a log2 fold change [5] of 0.069 and a log2 fold change [6] of -0.003. For the same target, the log2 fold change [7] was -0.007, the log2 fold change [8] was 0.022 and the log2 fold change [9] was 0.07. The log2 fold change [10] was -0.072, the log2 fold change [11] was 0.059 and the log2 fold change [12] was -0.037. It also gave a log2 fold change [13] of -0.077, a log2 fold change [14] of -0.057 and a log2 fold change [15] of -0.255. The log2 fold change [16] was 0.002, the log2 fold change [17] was -0.034 and the log2 fold change [18] was -0.051. For the same target, the log2 fold change [19] was -0.075 and the log2 fold change [20] was 0.014.
C19orf53 (UniProt Q9UNZ5) gave a log2 fold change [1] of -0.125, a log2 fold change [2] of 0.092 and a log2 fold change [3] of -0.553. For the same target, the log2 fold change [4] was 0.404, the log2 fold change [5] was -0.15 and the log2 fold change [6] was 0.316. For the same target, the log2 fold change [7] was 0.022, the log2 fold change [8] was 0.03 and the log2 fold change [9] was 0.174. The log2 fold change [10] was -0.13, the log2 fold change [11] was 0.271 and the log2 fold change [12] was 0.034. The log2 fold change [13] was 0.029, the log2 fold change [14] was 0.139 and the log2 fold change [15] was 0.222. It also gave a log2 fold change [16] of 0.023, a log2 fold change [17] of -0.207 and a log2 fold change [18] of -0.083. For the same target, the log2 fold change [19] was 0.165 and the log2 fold change [20] was -0.13.
With CDC42BPA isoform 6 (UniProt Q5VT25) the log2 fold change [1] was 0.03, the log2 fold change [2] was -0.477 (active) and the log2 fold change [3] was -0.016. For the same target, the log2 fold change [4] was -0.596 (active), the log2 fold change [5] was 0.145 and the log2 fold change [6] was -0.148. The log2 fold change [7] was -0.048, the log2 fold change [8] was 0.002 and the log2 fold change [9] was 0.071. It also gave a log2 fold change [10] of -0.049, a log2 fold change [11] of 0.051 and a log2 fold change [12] of 0.102. For the same target, the log2 fold change [13] was 0.28, the log2 fold change [14] was -0.682 (active) and the log2 fold change [15] was -0.254. It also gave a log2 fold change [16] of 0.135, a log2 fold change [17] of 0.036 and a log2 fold change [18] of 0.008. The log2 fold change [19] was -0.185 and the log2 fold change [20] was 0.037.
In the case of CPD (UniProt O75976), the log2 fold change [1] is reported as 0, the log2 fold change [2] is reported as -0.294 (active) and the log2 fold change [3] is reported as 0.002. The log2 fold change [4] was 0.019, the log2 fold change [5] was 0.036 and the log2 fold change [6] was 0.033. The log2 fold change [7] was -0.036, the log2 fold change [8] was -0.01 and the log2 fold change [9] was 0.028. The log2 fold change [10] was -0.174, the log2 fold change [11] was -0.07 and the log2 fold change [12] was 0.01. The log2 fold change [13] was -0.007, the log2 fold change [14] was -0.033 and the log2 fold change [15] was 0.026. The log2 fold change [16] was -0.029, the log2 fold change [17] was -0.029 and the log2 fold change [18] was 0.026. The log2 fold change [19] was 0.055 and the log2 fold change [20] was -0.009.
In the case of CCDC59 (UniProt Q9P031), the log2 fold change [1] is reported as 0.09, the log2 fold change [2] is reported as -0.084 and the log2 fold change [3] is reported as 0. For the same target, the log2 fold change [4] was 0.389, the log2 fold change [5] was -0.157 and the log2 fold change [6] was 0.186. It also gave a log2 fold change [7] of 0.01, a log2 fold change [8] of 0.006 and a log2 fold change [9] of 0.164. The log2 fold change [10] was -0.136, the log2 fold change [11] was 0.117 and the log2 fold change [12] was -0.041. It also gave a log2 fold change [13] of 0.032, a log2 fold change [14] of 0.048 and a log2 fold change [15] of 0.037. It also gave a log2 fold change [16] of 0.028, a log2 fold change [17] of -0.277 and a log2 fold change [18] of -0.13. For the same target, the log2 fold change [19] was 0.09 and the log2 fold change [20] was -0.056.
For CRKL (UniProt P46109), the log2 fold change [1] was 0.037, the log2 fold change [2] was -1.34 (active) and the log2 fold change [3] was 0.008. For the same target, the log2 fold change [4] was -0.045, the log2 fold change [5] was 0.075 and the log2 fold change [6] was -0.027. It also gave a log2 fold change [7] of -0.357, a log2 fold change [8] of 0.012 and a log2 fold change [9] of -0.024. The log2 fold change [10] was 0.046, the log2 fold change [11] was -1.41 (active) and the log2 fold change [12] was 0.013. The log2 fold change [13] was -1.34 (active), the log2 fold change [14] was -0.054 and the log2 fold change [15] was -2.17 (active). For the same target, the log2 fold change [16] was 0.023, the log2 fold change [17] was 0.004 and the log2 fold change [18] was 0.028. For the same target, the log2 fold change [19] was 0.024 and the log2 fold change [20] was 0.049.
Target COQ9 (UniProt O75208) has a log2 fold change [1] of 0.02, a log2 fold change [2] of -0.067 and a log2 fold change [3] of 0.03. The log2 fold change [4] was -0.064, the log2 fold change [5] was -0.043 and the log2 fold change [6] was -0.029. It also gave a log2 fold change [7] of 0.009, a log2 fold change [8] of 0.032 and a log2 fold change [9] of -0.079. It also gave a log2 fold change [10] of -0.055, a log2 fold change [11] of -0.124 and a log2 fold change [12] of 0.074. The log2 fold change [13] was -0.06, the log2 fold change [14] was -0.035 and the log2 fold change [15] was -0.147. The log2 fold change [16] was 0.001, the log2 fold change [17] was 0.052 and the log2 fold change [18] was 0.028. It also gave a log2 fold change [19] of -0.068 and a log2 fold change [20] of -0.04.
CAV2 (UniProt P51636) gave a log2 fold change [1] of -0.067, a log2 fold change [2] of -0.087 and a log2 fold change [5] of 0.075. The log2 fold change [6] was 0.043, the log2 fold change [7] was -0.115 and the log2 fold change [8] was 0.035. The log2 fold change [9] was 0.13, the log2 fold change [11] was -1.25 (active) and the log2 fold change [12] was -0.054. For the same target, the log2 fold change [13] was 0.221, the log2 fold change [14] was -0.082 and the log2 fold change [15] was 0.033. The log2 fold change [16] was 0.008, the log2 fold change [19] was 0.136 and the log2 fold change [20] was 0.066.
